A selection: hits, their analogues and other compounds. The true share with any hit is near 2.7%.
Akt phos inh – inhibitors of Akt phosphorylation. Neuro2A IGF-stimulated pAkt S473 HTRF, 20 min; stronger effect = lower value. hit rate 0.32% among 360,000. activity change, % for hits at 50 µM; in the data active = activity change below about -80%; inconclusive = mostly about -51% to -80%; note: % is set by controls: 0 for no effect and ±100 for the full control effect
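Neuro2A cells (4,500/well, DMEM with 0.5% FBS) were treated with compound at a single 50 µM final concentration, stimulated with 6 nM IGF for 20 min at 37 °C, and lysed. Phospho-Akt Ser473 was read by HTRF as 665/615 ratio ×10^4.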
ClpP mod – qHTS Assay for Activators of ClpP. ATP-dependent Clp protease proteolytic subunit (Bacillus subtilis (strain 168)), P80244. purified B. subtilis ClpP, FRET peptide cleavage, 20 min. Potency, µM (titrated, usually from 57.5 µM), for inactives: at the highest dose activity change, negative = active. hit rate 1.9% among 340,000; active = well fitted falling curve with a large enough effect; inconclusive = small, poorly fitted or top-dose-only effect; inactive = no such curve, though single readings can be large or run the other way; note: potency is the fitted concentration of half-maximal effect; the source files actives as falling curves though it sought activators and does not explain the sign; nearly all actives have a fitted effect of over 65% in size
Target sequence (P80244 whole entry, looked up): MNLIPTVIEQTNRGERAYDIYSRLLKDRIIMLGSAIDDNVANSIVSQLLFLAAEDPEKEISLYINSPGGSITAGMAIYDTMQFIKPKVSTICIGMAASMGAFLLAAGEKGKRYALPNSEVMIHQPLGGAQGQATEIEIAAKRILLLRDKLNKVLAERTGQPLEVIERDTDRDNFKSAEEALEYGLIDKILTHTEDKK
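ClpP 10 microg/mL final, pH 8 Tris/KCl buffer with BSA, glycerol, Tween-20; compound pinned in; FRET-FV substrate; RT 20 min; Ex320/Em430; ΔFRET vs ADEP 5.8 microM, DMSO, no enzyme.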
gsp ag – agonists of gsp mutant (McCune-Albright syndrome); Potency, µM (top dose mostly 76.9 µM), without a hit: at the highest dose activation (cAMP increase), usual class: activators; hit rate 0.13% among 340,000; AID 624287; gsp mutant cells, cAMP HTRF, 30 min; active = well fitted activation curve with a large enough effect; inconclusive = small, poorly fitted or top-dose-only effect, or another doubt; inactive = no such curve, though single readings can be large or run the other way; cell line not stated here;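 note: phosphodiesterase inhibitor Ro 20-1724 added with compounds to block cAMP breakdown; potency is the fitted concentration of half-maximal effect; nearly all actives have a fitted effect of over 60% in size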
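Cells in DMEM/10% FBS with G418 were pretreated with compounds in DMSO plus […] (300 uM stock) for 30 min at 37C. cAMP was measured by HTRF (cAMP-d2 plus anti-cAMP antibody-K) after 30 min at room temperature.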
RXFP1 ag – agonists of human relaxin receptor RXFP1; hit rate 0.3% among 370,000; Potency, µM (titrated, usually from 57.5 µM), without a hit: at the highest dose activation, most hits filed as activators; HEK293T-RXFP1 cAMP TR-FRET, 30 min; response scale: percent of porcine relaxin response, buffer zero; AID 2676; active = well fitted activation curve with a large enough effect; inconclusive = small, poorly fitted or top-dose-only effect; note: potency is the fitted concentration of half-maximal effect; % is set by controls: 0 for no effect and ±100 for the full control effect; nearly all actives have a fitted effect of over 60% in size
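HEK293T cells stably expressing RXFP1 were pretreated with the PDE4 inhibitor Ro 20174, exposed to compounds for 30 min at 37C, lysed, and cAMP was read by TR-FRET. Data normalized to buffer (basal) and 29 nM porcine relaxin (100%).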
gsp antag – gsp mutant antagonism. gsp-mutant cells, cAMP HTRF, 30 min. Potency, µM (series often up to 76.9 µM), without a hit: at the top dose activity change, negative = inhibition, usual class: inhibitors. hit rate 0.4% among 340,000. AID 624288; calls by dose curve; cell line not stated here;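 note: intracellular cAMP measured with PDE inhibitor Ro 20-1724 present during compound exposure; potency is the fitted concentration of half-maximal effect; % is set by controls: 0 for no effect and ±100 for the full control effect; nearly all actives have a fitted effect of over 65% in size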
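G418-selected cells were plated in DMEM/10% FBS for 16-24 h at 37C, then treated with compounds plus the PDE inhibitor […] (300 uM solution added) for 30 min at 37C. Intracellular cAMP was measured by HTRF after 30 min lysis at room temperature.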
RXFP1 antag – antagonists of human relaxin receptor RXFP1. Q9HBX9. HEK293-RXFP1, relaxin-stimulated cAMP HTRF, 30 min; stronger effect = lower value. activity change, negative = inhibition, % at 57.5 µM. hit rate 0.59% among 350,000. AID 1259400;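 active = activity change of -60% or lower, but not beyond a set lower limit; inconclusive = change between -60% and -40%, or beyond the set limit; inactive = change above -40%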; note: % is set by controls: 0 for no effect and ±100 for the full control effect
* = called active by the depositor; i = inactive; ? = inconclusive; . = no result given; ! = a repeat was not active; [ ] = remark or other dose.

SMILES	Akt phos inh	ClpP mod	gsp ag	RXFP1 ag	gsp antag	RXFP1 antag
COc1cc(C)ccc1OCCSc1nc2ccc(NC(=O)c3ccc4c(c3)OCO4)cc2s1	.	22.4µM*	.	5.4%	.	.
COC(=O)c1c(NC(NC(=O)C(C)C)C(Cl)(Cl)Cl)sc2c1CCC2 (stereo not given)	i	?	0.7%	0.1%	-20.7%	-60.4*
COc1cc(CNCc2c[nH]c3ccccc23)cc(OC)c1	i	0.5%	-5.8%[15.4 µM]	0.0%	6.3%	-32.3
CN(C)S(=O)(=O)n1cnc([C@H]2c3c(ncn3Cc3ccccc3)C[C@H]3COC(=O)[C@@H]32)c1	i	1.8%	-7.3%	0.9%	50.1µM*	.
CCOc1cc(C(=O)OC(C)C(=O)Nc2ncc(Cl)cc2Cl)ccc1OCC(=O)N1CCOCC1 (stereo not given)	i	-6.4%	-9.6%	1.5%	50.1µM*	-1.2
O=C(COC(=O)c1cc(-c2ccc(Cl)s2)nc2ccccc12)NCc1ccco1	i	-3.3%	?	4.6%	-12.6%	-7.7
COc1ccc2[nH]c(=O)c(CN(Cc3ccccc3)Cc3nnnn3CC3CCCO3)cc2c1 (stereo not given)	i	28.2µM*	2.7%	-1.5%	-11.4%	9.7
C[C@H](O)CNC(=O)c1[nH]cnc1C(=O)Nc1cccc(Cl)c1	i	-16.3%	-9.2%	.	.	10.7
COC(=O)c1[nH]c2ccc(C)cc2c1NC(=O)Nc1ccccc1OC	i	-20.4%	-18.1%	0.7%	-11.3%[15.4 µM]	-11.1
Cc1ccccc1NC(=O)Nc1ccc2nc(N3CCN(C)CC3)cc(C)c2c1	.	-0.6%	.	0.1%	.	0.1
Cc1nc(N2CCOCC2)c(C#N)c2c1COC(C)(C)C2	i	31.6µM*	8.4%	3.8%	-6.7%	-27.6
CCCNC(=O)C1(C)CCN(C(=O)c2cccc(C(F)(F)F)c2)C1 (stereo not given)	i	-1.7%	.	.	.	.
COc1ccc(-n2ncc(C(=O)Nc3ccc(C)cc3Cl)c2C2CCN(C(=O)OC(C)(C)C)CC2)cc1	.	-0.3%	.	-0.9%	.	-37.0
CC(C)CN(C(=O)CCC(=O)OCC(=O)N(C)c1ccccc1)c1c(N)n(CC(C)C)c(=O)[nH]c1=O	i	28.2µM*	10.2%	-0.2%	9.5%	-2.0
O=C(O)c1cc(S(=O)(=O)O)ccc1O	i	20µM*	6.5%	-0.4%	9.4%	-5.5
CC1CCN(C(=O)COC(=O)CCCN2C(=O)c3cccc4cccc(c34)C2=O)CC1	i	31.6µM*	?	4.8%	1.3%	-21.9
CCN(C(=O)c1ccc2c(c1)OCO2)C12CC3CC(CC(C3)C1)C2	i	-0.7%	0.7%	.	-1.1%	-13.8
O=C(NCc1cc([N+](=O)[O-])ccc1O)c1cc(-c2ccncc2)nc2ccccc12	i	0.4%	?	0.6%	39.8µM*	?
COc1cc2cc(CN(CCO)S(=O)(=O)c3ccccc3Cl)c(=O)[nH]c2cc1OC	.	28.2µM*	4.3%	1.3%	8.2%	13.1
CCC1c2ccc(C)n2CCN1C(=O)Nc1ccccc1C(=O)OC (stereo not given)	i	35.5µM*	-0.6%	2.6%	-3.7%	-8.6
Cc1cc(C)c(C)c(S(=O)(=O)N2CCN(c3ncnc4ccccc34)CC2)c1C	i	-7.2%	-0.4%	2.8%	35.5µM*	-18.6
COC(=O)c1ccc(N2C(c3ccsc3)=Cc3cc4c(cc3C2CC(=O)c2ccco2)OCO4)cc1 (stereo not given)	i	-11.3%	.	.	.	.
N=c1n(CCO)c2ccccc2n1Cc1ccccc1F	.	-2.4%	.	3.9%	.	-2.1
Cc1ccc2oc3nc(C)c(C(=O)O)cc3c(=O)c2c1	i	28.2µM*	-17.3%	-1.1%	-0.6%	-3.7
CCc1ccc(N/C(SC)=C(/C#N)C(N)=O)cc1	i	-0.1%	3.3%	-2.3%	-5.4%	-8.5
SMILES	Akt phos inh	ClpP mod	gsp ag	RXFP1 ag	gsp antag	RXFP1 antag
CCCCn1c(N)c(N(CCC(C)C)C(=O)COC(=O)/C=C/c2ccc(F)cc2)c(=O)[nH]c1=O	i	-3.1%	-37.1%	.	1.5%	6.2
CCOC(=O)N(C(=O)c1ccccc1)c1ccccc1	.	0.6%	.	.	.	.
N#Cc1c(SCC(=O)Nc2nccs2)sc2c(O)cc(=O)[nH]c12	i	0.1%	-1.7%	8.2%	8.6%	-87.0*
O=C(OCC(=O)N1CCN(c2ccccc2)CC1)c1cnc(Cl)c(Cl)c1	.	.	.	-1.7%	.	.
Cc1ccccc1NC(=O)c1cnc2sc(N3CCCC3)nn2c1=O	.	-0.1%	.	?	.	-5.4
Cc1ccc(C)c(NC(=O)c2ccc3nc(CCc4ccccc4)oc3c2)c1	.	22.1%	.	-1.6%	.	.
CC(C)(C)n1nnnc1C(c1cc2cc3c(cc2[nH]c1=O)OCO3)N1CCN(c2ccccc2)CC1 (stereo not given)	i	22.4µM*	-49.9%	-2.2%	2.4%	-4.4
CCCc1oc2ccc(NS(=O)(=O)c3ccc(OC)cc3)cc2c1C(=O)OCC	.	0.5%	.	-1.0%	.	?
O=C(O)CCc1nn2c3ccccc3n(CCN3CCCCC3)c2nc1=O	.	28.2µM*	4.1%	3.0%	12.0%	-23.8
Cc1ccc(C)c(NC(=O)CN(C)C(=O)CN2C(=O)C3CCCCC3C2=O)c1 (stereo not given)	i	0.9%	-18.5%	-0.9%	6.5%	-3.9
O=C(Nc1cc(C(F)(F)F)ccc1N1CCOCC1)c1cccnc1Cl	-110.6%*	-1.3%	-2.9%	-0.4%	-9.5%	-2.1
O=C(Cn1cc(/C=C\[N+](=O)[O-])c2ccccc21)Nc1ccccc1	i	.	-16.7%	-0.3%	14.3%	-105.2*
CCOc1ccc(Nc2c(S(=O)(=O)c3ccc(Cl)cc3)cnc3ccc(OCC)cc23)cc1	.	-1.7%	.	-0.5%	.	-18.1
c1coc(CNc2nc(N3CCCCC3)nc3ccccc23)c1	i	22.4µM*	-15.4%	-0.4%	-39.4%	-12.1
Cc1ccc(NC(=O)CSc2nc(=O)n3cc(C)ccc3n2)c(C)c1	i	-3.6%	?	22.9%	19.5%	11.8
COc1cc(NC(=O)c2cc(Cl)ccc2Cl)ccc1NC(=O)c1cc2ccccc2o1	.	28.2µM*	.	0.8%	.	.
CC1(C)CC(=O)c2cc(OCC(=O)NCc3cccnc3)ccc2O1	i	25.1µM*	-0.9%	1.1%	3.1%	-1.0
O=C(O)CC/C(=N/Nc1ccc([N+](=O)[O-])cc1)C(=O)O	i	0.7%	-63.3%	-1.5%	9.4%	17.4

Bioassay records as filed in PubChem.
